Experimental data published in PubChem BioAssay (NCI).
The panel holds about 79,000 compounds, 15% with a hit somewhere; the sample as a whole holds those more often. The source made the active and inactive calls. No stated cut-off is given here; in the data, active means growth inhibition above about 70%; inactive means the rest.

Assay: NCI Yeast Anticancer Drug Screen. Data for the bub3 strain (AID 167)
Conditions: S. cerevisiae bub3 mutant strain, at 50.0 µM (retest, dose inferred, filed as 5.0), active compounds read high
Method in brief: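 Mutant yeast screening strain plus compound; vehicle-treated cultures serve as the 0% inhibition reference.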

Row | SMILES | growth inhibition
1 | C=CCOc1cc2c(ccc1=O)-c1c(cc(OC)c(OC)c1OC)CCC2NC(C)=O (stereo not given) | 66% (inactive)
2 | c1ccc2c(c1)[As]=c1ccccc1=[As]2 (stereo not given) | 98% (active)
3 | CCC(C)(c1ccc(O)cc1)c1ccc(O)cc1 | 99% (active)
4 | COc1cc(C2c3cc4c(cc3[C@@H](Nc3ccc(F)cc3)C3COC(=O)[C@H]23)OCO4)cc(OC)c1O (stereo not given in full) | 99% (active)
5 | CC(C)(C)OC(=O)NC(CSC(c1ccccc1)(c1ccccc1)c1cccs1)C(=O)O (stereo not given) | 99% (active)
6 | CCOP(=S)(OCC)OC(c1ccc(Cl)cc1)c1ccc(Cl)cc1 | 18% (inactive)
7 | COc1ccc(OC)c(C=O)c1 | 7% (inactive)
8 | CC(=O)Oc1cccc2c1CC(C[Se]c1ccccc1)C(=O)O2 (stereo not given) | 38% (inactive)
9 | CCOC(=S)S | 99% (active)
10 | CC(NCCN(C)C)C1CC2CCCCN2C1 (stereo not given) | 1% (inactive)
11 | Nc1ncc(CCCCc2ccc(NC(=O)Nc3ccc(S(=O)(=O)F)cc3)cc2)c(N)n1 | 48% (inactive)
12 | CC#N.FC(F)(F)C#CC(F)(F)F.FC(F)(F)C#CC(F)(F)F.FC(F)(F)C#CC(F)(F)F.[W] | 99% (active)
13 | [Cl][Hg][CH2]CC1CC=CCC1 (stereo not given) | 99% (active)
14 | CC(=O)O[C@H]1CC[C@H]2[C@@H]3CCC4=CC(=O)CC[C@@H]4[C@H]3CC[C@]12C | 84% (active)
15 | c1ccc(P(CCP(c2ccccc2)c2ccccc2)CCP(c2ccccc2)c2ccccc2)cc1 | 96% (active)
16 | Cc1cc(NCc2ccccc2)c2ccccc2[n+]1CCCCCCCCCC[n+]1c(C)cc(NCc2ccccc2)c2ccccc21 | 99% (active)
17 | CCCCC(CC)CNP(=S)(NCC(CC)CCCC)NCC(CC)CCCC (stereo not given) | 37% (inactive)
18 | Nc1c(Br)cc(Br)c2c1C(=O)c1ccccc1C2=O | 4% (inactive)
19 | O=[N+]([O-])/C=C/c1cc2c(cc1Br)OCO2 | 89% (active)
20 | CC(Br)CN(CC(C)Br)c1ccc2c(c1)Cc1ccccc1-2 (stereo not given) | 92% (active)
21 | c1ccc2c[n+](CCCCCCCCCC[n+]3ccc4ccccc4c3)ccc2c1 | 99% (active)
22 | CCC[CH2][Sn]([N]=C=S)([N]=C=S)[N]=C=S.O=P(c1ccccc1)(c1ccccc1)c1ccccc1.O=P(c1ccccc1)(c1ccccc1)c1ccccc1 | 33% (inactive)
23 | CN(CCC(N)CC(=O)NC1C=CC(n2ccc(N)nc2=O)OC1C(=O)O)C(=N)N (stereo not given) | 96% (active)
24 | O=C1C=CC(=O)N1c1cccc2ccccc12 (tested in a mixture with another compound) | -5% (inactive)
25 | CN(C)c1ccc(N=Cc2c([O-])ccc3ccccc23)cc1.[C-]#[O+].[C-]#[O+].[Ir] | 2% (inactive)
